Source: PubChem (The Scripps Research Institute Molecular Screening Center)
MITF inh – MITF inhibitors, primary screen, biochemical, AlphaScreen, human; AID 1259374, 2018; inhibition, % at 2.6 µM; AlphaScreen MITF homodimerization, bead proximity signal; Microphthalmia-associated transcription factor (Homo sapiens), O75030; 0.91% of 650,000 active; in the data active = inhibition above about 50%;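 note: 0% = vehicle wells with protein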
FBW7 activator – FBW7 E3 ligase activators, primary screen, biochemical, AlphaScreen, human. F-box/WD repeat-containing protein 7 (Homo sapiens), Q969H0. 0.13% of 650,000 active. AID 1259310, 2017. normalized activity (activation), % at 26.1 µM. AlphaScreen FBW7–phospho-cyclin E peptide binding, activator screen; in the data active = normalized activity above about 1.9%;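 note: purified mutant Fbw7 with reduced substrate affinity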
TEAD-YAP block – TEAD-YAP interaction inhibition, primary screen, TEAD-YAP interaction inhibitor project, luminescence, HEK-TIYL cells; 1.4% of 640,000 active; inhibition, % at 9.12 µM; TEAD-Gal4/YAP UAS-luciferase luminescence; in the data active = inhibition above about 32%;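 note: 0% = median of test compound wells and 100% = reference inhibitor wells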
GPR151 activ – activators of human GPR151, primary screen, cell-based, PathHunter beta-arrestin, luminescence | G-protein coupled receptor 151 (Homo sapiens), Q8TDV0 | PathHunter beta-arrestin GPR151 cells | activation, % at 11.2 µM | 1% of 650,000 active; in the data active = activation above about 4.9%;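 note: 0% = median of compound wells and 100% = cells with positive control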
MITF inh conf – MITF inhibitors, retest of hits, confirmation, biochemical, AlphaScreen, triplicate | shares compounds with MITF inh | AlphaScreen MITF homodimerization, biotin/His-MITF beads | inhibition, % at 2.6 µM | 16% of 4,700 active | AID 1259372, 2018;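 active = inhibition above a cutoff derived from the DMSO control wells, cut at about 28% in these data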;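 note: 0% = MITF dimer wells with DMSO only; inhibitors lower the bead chemiluminescence by keeping MITF from dimerizing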
AlphaScreen DR – AlphaScreen optical interference compounds, dose response, counter-screen, biochemical, HTS. shares compounds with MITF inh. 6% of 480 active. AID 1259373, 2018. AlphaScreen optical interference counterscreen, cell-free. IC50, µM; call rule not given here
AS interf ctr – AlphaScreen optical interference compounds, counter-screen for MITF inhibitor project, biochemical, triplicate; inhibition, % at 2.6 µM; shares compounds with MITF inh; 7.6% of 4,700 active; LysRS AlphaScreen counterscreen, signal interference;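 active = inhibition above a cutoff derived from the DMSO control wells, cut at about 30% in these data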
* = called active by the depositor; . = not tested or not shown. Sampled rows, rich in hits. Any-hit rate of the full collection: about 3.5%.

SMILES	MITF inh	FBW7 activator	TEAD-YAP block	GPR151 activ	MITF inh conf	AS interf ctr	others
CC(C)CN(CC(C)C)C(=S)NC1CCCCC1	68.8*	0.0	5.5	-0.3	7.9	7.6
Nc1ccccc1N=Cc1sc2ccccc2c1O	23.0	-0.1	-31.7	-4.5	.	.
Cc1ccc(NC(=S)N(Cc2cccs2)C2CCCCC2)cc1	-7.1	-0.1	-1.0	0.7	.	.
COc1ccc(CN2CCN(Cc3ccccc3F)CC2)cc1OCc1ccccc1	79.8*	-0.1	-6.8	-0.7	2.1	1.8
CCC(=O)c1ccc2cc(OC)ccc2c1	82.1*	0.0	-13.4	2.5	0.6	13.2
CC(=O)NC(Cc1cccc(C)c1)C(=O)NC1CCN(C(=O)c2ccccc2)CC1 (stereo unspecified)	-0.8	0.1	0.1	0.7	.	.
CCOC(=O)c1cc2cccc(NS(=O)(=O)c3cccs3)c2[nH]1	6.3	0.1	4.1	-2.2	.	.
COc1cc(OC)nc(Oc2cccnc2C(=O)NNc2ccccc2)n1	54.4*	-0.8	-7.4	1.8	36.4*	70.4*
O=S(=O)(c1ccc(F)cc1)N1CCN(Cc2cccc3ccccc23)CC1	82.3*	0.5	-16.0	0.2	9.8	9.1
CCOC(=O)c1[nH]c(C)c(C(=O)NCc2ccc(C)cc2)c1C	-5.2	0.0	-0.7	1.2	.	.
O=C(CC(=O)c1ccco1)Nc1cc(Cl)ccc1Cl	55.7*	0.3	-19.7	-1.0	-0.1	15.3
O=C(NC1CCCCC1)c1cnn2c1NC(c1ccccc1)CC2C(F)(F)F (stereo unspecified)	0.0	0.1	0.3	1.0	.	.
Cc1cccc(OCC(=O)N(C)CCc2ccccn2)c1	61.7*	-0.1	-8.4	-2.1	0.2	0.0
CCN1/C(=C/C=C/c2cc[n+](CC)c3ccccc23)C=Cc2ccccc21	5.2	0.2	8.8	0.0	.	.
COc1ccccc1C(=O)NC(=S)Nc1ccccc1C(=O)O	-4.4	0.1	22.0	-2.0	.	.
COc1cc(CN2CCN(Cc3cc(OC)c4c(c3)OCO4)CC2)cc2c1OCO2	54.2*	-0.2	-4.5	1.3	14.5	23.8
CCC(C)c1ccccc1OCCCN1CCN(C)CC1 (stereo unspecified)	59.7*	0.0	2.9	0.2	-4.3	3.0
CC(C)Oc1ccc(NC(=O)c2cccc(Cl)c2)cc1	-25.3	0.1	-30.4	-6.7	.	.
NC(=O)C1CCN(Cc2ccc(Cl)cc2)CC1	9.4	-0.5	-7.1	0.7	.	.
O=C(O)C1CCN(C2CCN(Cc3ccccc3)CC2)CC1	74.9*	-0.1	1.0	0.1	11.7	7.0
COc1ccc(CN2CCN(Cc3ccc(Cl)cc3)CC2)c(OC)c1	61.0*	-0.2	-18.9	0.1	0.6	9.1
CCCc1ccc(-c2ccc(C(=O)OCC(C)CC)cc2)nc1 (stereo unspecified)	7.2	-0.1	-7.1	0.3	.	.
CCn1c2ccccc2c2cc(CN3CCCN(C)CC3)ccc21	40.2	-0.2	-7.5	-0.2	.	.
COC(=O)N/N=C/c1ccccc1Br	4.9	-0.1	0.2	0.9	.	.
Cc1ncc(CO)c(/C=N/NC(=S)Nc2ccc(F)cc2)c1O	85.3*	-0.8	-1.6	-1.7	14.7	22.9
SMILES	MITF inh	FBW7 activator	TEAD-YAP block	GPR151 activ	MITF inh conf	AS interf ctr	others
COc1cc(C=Nc2ccc(N(C)C)cc2)cc(I)c1O	76.6*	0.6	21.4	0.7	45.3*	29.5	AlphaScreen DR=>6.48
Cc1cc(OCCCCNCCO)ccc1C(C)C	61.9*	0.1	2.5	-1.1	-11.6	-2.8
COc1ccccc1-c1cc(C(F)(F)F)nc(S(=O)(=O)CCCC(=O)Nc2ccc(F)c(Cl)c2)n1	53.7*	0.4	-1.4	0.6	-9.2	-1.9
Nc1c(C(=O)Nc2ccc(F)cc2)sc2nc3c(c(-c4cccs4)c12)CCCC3	-6.3	0.0	-3.2	1.1	.	.
CCOC(=O)CCCCC(=O)c1[nH]c(=O)n(C(=O)c2ccccc2)c1C	89.3*	-1.6	-4.6	-0.3	115.1*	98.3*
Clc1cc2c(c3ncccc13)OCN(Cc1cccnc1)C2	93.6*	-1.2	83.5*	-0.2	96.3*	100.4*
CN(CCc1ccccn1)Cc1cccc(Cl)c1	50.7*	-0.1	-9.3	-1.1	-2.6	-1.7
CSc1cccc(C(=O)N(CCn2cccn2)c2nc3c(C)cc(C)cc3s2)c1	95.4*	0.0	-6.7	0.0	-14.1	-5.4
CN(C)/C=C/C=C1\CCc2ccccc2C1=O	20.4	-0.1	-2.6	-0.3	.	.
CCN1CCN(CCOc2cccc(C(F)(F)F)c2)CC1	60.7*	-0.3	1.8	-0.2	1.0	11.0
COc1ccc(CCN(C)C2CCC(=O)N(Cc3ccccc3)CC2)cc1OC (stereo unspecified)	-1.3	0.0	-3.3	0.0	.	.
Fc1ccc(C2Nc3ccc(OC(F)(F)F)cc3C3C=CCC32)cc1 (stereo unspecified)	7.5	0.1	1.9	-0.1	.	.
CC(=O)c1ccc(-n2c(-c3cc(-c4ccco4)[nH]n3)n[nH]c2=S)cc1	61.1*	-0.2	-8.3	1.0	22.5	37.2*
N#Cc1cc[n+](CC(=O)c2cccc([N+](=O)[O-])c2)cc1	63.0*	-0.1	0.8	0.9	-16.1	-0.8
Nc1ccc2nc(/C=C/c3ccccc3)[nH]c2c1	10.0	0.2	15.3	-9.2	.	.
COC1(OC)N=C(N)C2(C#N)C(c3cccc(C)c3)C12C#N (stereo unspecified)	52.0*	-0.1	1.9	0.2	8.1	-1.8
O=C(CN1CCN(C/C=C/c2ccccc2)CC1)NCc1ccccc1	73.5*	-0.2	10.3	0.0	6.3	-10.6
CC(NC(=O)Cc1ccccc1Cl)c1ccc(F)cc1 (stereo unspecified)	57.8*	0.3	-3.6	-1.4	5.0	6.6
NC(=O)c1c(NC(=O)c2cccc([N+](=O)[O-])c2)sc2c1CCC2	11.6	0.3	-26.8	0.3	.	.
O=C(CSc1nc2ccccc2[nH]1)Nc1ccc(Cl)cc1	14.4	0.7	-8.5	0.2	.	.
Cc1ccccc1CN1CCN(C2CCCC2)CC1	57.1*	0.1	8.8	2.7	-18.2	3.6
